# Source: the supplement of paper PMC4166925
# ± gives the standard deviation of the averaged measurements. Over roughly 33,000 sequences, “E-score (dimensionless, -0.5 to 0.5)” has its median near -0.049; the highest 2% begin near 0.37. Only a selection was taken, and the highest values are over-represented in it overall.
# Tested on: T1, PmTbr T-box DNA-binding domain (GST fusion)
# T1 sequence: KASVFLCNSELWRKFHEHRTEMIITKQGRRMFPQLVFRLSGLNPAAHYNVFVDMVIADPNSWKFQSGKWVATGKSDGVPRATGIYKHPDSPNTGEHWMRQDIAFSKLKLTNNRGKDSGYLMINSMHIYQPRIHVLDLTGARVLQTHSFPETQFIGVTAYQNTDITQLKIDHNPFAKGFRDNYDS
# Test: PBM E-score of 8-mer (E-score (dimensionless, -0.5 to 0.5)); Tbr is Tbrain of the sea star Patiria miniata (Pm) or the sea urchin Strongylocentrotus purpuratus (Sp); higher = stronger binding preference
# Conditions: the construct has about 5 more residues each side
# Protocol: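 Universal protein-binding microarray (Agilent AMADID 016060, 60-bp probes with a 35-bp variable region) incubated with 200 nM GST-fused Patiria miniata Tbr T-box DNA-binding domain (residues 272-466) in PBS pH 7.5. Scored for every ungapped 8-mer (given with its reverse complement) by the Universal PBM Analysis Suite as E-score (modified Wilcoxon-Mann-Whitney enrichment, range -0.5 to 0.5; >0.45 counts as bound) and Z-score of median probe intensity. Two replicate arrays (datasets 1 and 2).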
row,Sequence,PBM E-score of 8-mer
1,TAGTTCGA,0.16 ± 0.056
2,CCCTCTGC,0.0209 ± 0.072
3,ATTGTCAG,0.134 ± 0.026
4,CACAACAA,0.278 ± 0.0061
5,CAACTCTG,0.16 ± 0.08
6,CTGTCTTC,0.0449 ± 0.021
7,CTGGCGAC,0.124 ± 0.059
8,GCCACACA,0.279 ± 0.031
9,TTGGGAAA,-0.102 ± 0.057
10,ACCGTCGT,0.162 ± 0.045
11,AGGTGGGC,-0.0782 ± 0.065
12,ACCTGGCA,0.288 ± 0.011
13,TCGAAAGA,-0.172 ± 0.05
14,TCTAAGAA,-0.239 ± 0.028
15,CACGCCAC,0.222 ± 0.04
16,ACACCTGA,0.4657 ± 0.0021
17,AATGTCAC,0.329 ± 0.034
18,CCCCTAGG,-0.0463 ± 0.05
19,GCACAACA,0.17 ± 0.013
20,CGGCGTGA,0.327 ± 0.0041
21,ATATGTTG,0.0196 ± 0.038
22,CAGGTGAA,0.1748 ± 0.0016
23,CTTTCGCA,0.411 ± 0.015
24,CTTTGTCC,0.109 ± 0.0064
25,AGCGAATA,0.0489 ± 0.053

row,Sequence,PBM E-score of 8-mer
1,CGCGTCAA,0.308 ± 0.0074
2,CCACCCGC,0.0903 ± 0.013
3,GAGTCACA,0.237 ± 0.0075
4,CGTCCCAG,-0.151 ± 0.0033
5,ACTGTCAT,0.163 ± 0.037
6,CGAGCAAA,-0.0522 ± 0.042
7,CTTCCCCC,-0.166 ± 0.07
8,ACTCGCAT,-0.0149 ± 0.006
9,GACCTCGC,0.0974 ± 0.064
10,CTGTCGCA,0.224 ± 0.064
11,GAACGCTA,0.0135 ± 0.049
12,AAAATCGT,0.158 ± 0.078
13,ATCGACAG,0.236 ± 0.032
14,AACGAGCC,-0.319 ± 0.096
15,ACACCCTG,0.426 ± 0.026
16,CACCAGTA,0.132 ± 0.018
17,ACACAGTG,0.229 ± 0.005
18,CCCAACAC,0.385 ± 0.0085
19,CCTGGCAC,0.371 ± 0.019
20,CTGTTACA,0.197 ± 0.0076
21,AGGTGCCG,0.439 ± 0.0092
22,CCTTTGGC,0.0109 ± 0.046
23,GAGTGCCA,0.242 ± 0.0057
24,ATAGCACA,0.174 ± 0.035
25,GGAGCTCA,-0.0734 ± 0.021

row,Sequence,PBM E-score of 8-mer
1,CTCGATCA,0.0196 ± 0.0013
2,GCTTGCGA,0.105 ± 0.024
3,CAGCGGTA,-0.061 ± 0.018
4,ATGTGTTA,0.446 ± 0.0057
5,GCACCTGC,0.395 ± 0.018
6,GCCTCTTA,-0.0658 ± 0.019
7,GATGAAGA,-0.134 ± 0.051
8,CACCACAG,0.131 ± 0.004
9,CTCCCGTA,-0.1898 ± 0.001
10,CGCAGCCA,0.00214 ± 0.11
11,GCGAGAAA,0.356 ± 0.034
12,AAAAGACT,-0.205 ± 0.034
13,CCTTCACA,0.395 ± 0.014
14,AACACCCA,0.348 ± 0.029
15,GCAGGGTA,-0.0138 ± 0.034
16,CCCCTTTC,-0.124 ± 0.061
17,AACACACT,0.229 ± 0.021
18,ACGTGCCG,0.221 ± 0.02
19,AGTGCGAC,0.37 ± 0.012
20,GAACACCA,0.0994 ± 0.0056
21,AATGGTCG,-0.249 ± 0.14
22,CCTAGCAC,0.3709 ± 0.0033
23,AAAGCGTG,0.2812 ± 0.0023
24,ATGACCTC,-0.0665 ± 0.086
25,TCTGTCAA,0.152 ± 0.039

row,Sequence,PBM E-score of 8-mer
1,GATAGGCA,-0.121 ± 0.014
2,ACACGTGG,0.307 ± 0.022
3,ACTGTCAA,0.162 ± 0.028
4,AAGCGTGA,0.401 ± 0.018
5,AACACCGC,0.287 ± 0.0081
6,AAGGTTAC,-0.145 ± 0.017
7,CAATGGAC,-0.0519 ± 0.011
8,GGAGAGCC,-0.27 ± 0.039
9,GACAATCC,0.106 ± 0.018
10,CGATGTGA,0.228 ± 0.018
11,GCAGGTGA,0.4392 ± 0.002
12,ACACATAG,0.268 ± 0.022
13,CCCGACAG,0.11 ± 0.0062
14,ACTGTGAT,0.152 ± 0.046
15,AATACTTG,-0.0724 ± 0.093
16,CACAGGTG,0.461 ± 0.0062
17,GGGACACC,0.216 ± 0.077
18,GACGACAC,0.305 ± 0.034
19,CGTCACAC,0.433 ± 0.017
20,CGGTGCTA,0.321 ± 0.0088
21,CCACTCCG,-0.01631 ± 0.00014
22,CTTCTATC,-0.198 ± 0.025
23,CTACAGAG,-0.187 ± 0.022
24,TCACACAA,0.414 ± 0.015
25,GAAGCTCC,-0.342 ± 0.041

row,Sequence,PBM E-score of 8-mer
1,ATGTCGAA,-0.0919 ± 0.073
2,TATGACAA,0.0436 ± 0.061
3,GACCTTCC,0.0338 ± 0.01
4,TACACCGA,0.042 ± 0.083
5,AACACTGA,0.182 ± 0.069
6,GTGTCGCA,0.415 ± 0.0083
7,CCGGCTGC,-0.125 ± 0.1
8,CGTGTCCA,0.00534 ± 0.099
9,AGTGTCAG,0.384 ± 0.017
10,ACCACCAA,0.0394 ± 0.048
11,ACATATGA,0.0313 ± 0.063
12,AAGCGCGA,0.375 ± 0.017
13,CATTCGCA,0.3497 ± 0.0027
14,TCGTGAAA,0.279 ± 0.018
15,CAGCACCA,0.0936 ± 0.032
16,ACAAGTGT,0.391 ± 0.0052
17,CGAGAACA,0.2 ± 0.0064
18,AGAAGTCC,0.0869 ± 0.022
19,ACCCCCCT,-0.152 ± 0.11
20,CACCTCTC,0.419 ± 0.023
21,ATCACTTC,0.293 ± 0.015
22,ATCACAGA,0.129 ± 0.011
23,AACACTTA,0.42 ± 0.019
24,GTCGACAA,0.295 ± 0.022
25,AGTGCGTC,-0.147 ± 0.029

row,Sequence,PBM E-score of 8-mer
1,AAGGTGCA,0.4 ± 0.011
2,GATACTTA,-0.121 ± 0.055
3,ATCACCTC,0.4197 ± 0.00045
4,TACTTAGA,0.0947 ± 0.0054
5,ATGTGACC,0.112 ± 0.052
6,CTCGCGCC,0.401 ± 0.013
7,CGCGACAC,0.375 ± 0.02
8,GGTGCGAA,0.48957 ± 0.00016
9,AAAGTGGC,0.234 ± 0.005
10,CCGCCCAA,-0.101 ± 0.091
11,AGTAACAC,0.393 ± 0.025
12,ATACTGAA,-0.116 ± 0.013
13,GTCGCGAA,0.33 ± 0.02
14,ACACGTCA,0.361 ± 0.0048
15,CGTGCGGA,0.0633 ± 0.03
16,CAGGTGTC,0.4791 ± 0.0044
17,CTGTGTGA,0.298 ± 0.018
18,TCAATGCA,-0.268 ± 0.037
19,GGTGGCAA,0.3882 ± 0.0017
20,GGCATGAA,-0.0787 ± 0.006
21,CACATTTC,0.3486 ± 0.0015
22,AATAGGTG,0.428 ± 0.013
23,CTTACACC,0.395 ± 0.013
24,CCATCACG,0.033 ± 0.018
25,GGTGTTAA,0.479 ± 0.0049

row,Sequence,PBM E-score of 8-mer
1,GACCTTAC,-0.313 ± 0.028
2,CATCGCAG,0.0526 ± 0.063
3,CTATCACA,0.305 ± 0.009
4,CGTGTCGA,0.288 ± 0.052
5,CATTCAGG,0.0358 ± 0.077
6,TGCCCACA,-0.0968 ± 0.015
7,GTGTCATA,0.4057 ± 0.0013
8,AACTGAGT,-0.0725 ± 0.037
9,TAGTGTGA,0.446 ± 0.0044
10,AAGAGTGT,0.289 ± 0.055
11,AGTCGCAC,0.395 ± 0.026
12,ACCACCTC,0.341 ± 0.027
13,TTGCGCAA,0.108 ± 0.0064
14,GGTTGTCA,0.342 ± 0.0085
15,AAGTGCTC,0.0187 ± 0.018
16,CTTCTGGC,-0.0431 ± 0.0062
17,CATAGATA,-0.161 ± 0.051
18,CCTTAACG,0.00703 ± 0.089
19,GGTCGAGA,-0.252 ± 0.058
20,CCACATCC,-0.102 ± 0.032
21,CTGTGTTA,0.158 ± 0.045
22,GTGACGAA,0.371 ± 0.014
